Measurements published in PubChem BioAssay AID1379 (National Center for Advancing Translational Sciences (NCATS), 2008).
Among all 200,000 compounds or so, about 560 (0.28%) were called active. A call without a number means that no potency is given here. This excerpt belongs to a sample that is enriched for actives. Unmarked numbers belong to inactive results. Calls follow the shape of the dose curve; as a rule, active = well fitted inhibition curve with a large enough effect; inconclusive = small, poorly fitted or top-dose-only effect; inactive = flat fitted curve, though single readings scatter.

Molecular target: Luciferin 4-monooxygenase (Photuris pensylvanica) (UniProt Q27757)
Assay: Counterscreen for Luciferase (Kinase-Glo TM) Inhibition; also: nearly all actives have a fitted effect of over 60% in size
Conditions: ATP luminescence, 8 min; series mostly up to 38.3 µM
Procedure: NCGC Assay Overview: NIH Molecular Libraries Screening Centers Network [MLSCN] NIH Chemical Genomics Center [NCGC] MLSCN Grant: None Luciferase (Kinase-Glo, Promega Corporation) was assayed for its ability to generate light using ATP and luciferin as substrates. The ATP concentration in the assay (10 uM) was within the linear range of enzyme activity for the assay conditions used.
NCGC Assay Protocol Summary: Four uL of substrate mix (final concentration, 50 mM imidazole pH 7.2, 50 mM KCl, 7 mM MgCl2, 10 uM ATP, 0.01% Tween 20, 0.05% BSA) was dispensed into white 1536 well plates. Twenty-three nL of compound was delivered by a pin tool and 2 uL of luciferase detection mix (Kinase-Glo, Promega)) was added. Following 8-minute incubation at ambient temperature, luminescence was measured by a ViewLux (Perkin Elmer) at 5 seconds exposure/plate.
Potency is read from the fitted curve at half-maximal effect.

| Structure (SMILES) | activity change, negative = inhibition | Potency |
| --- | --- | --- |
| CCCCCCCC1=Cc2ccc(F)cc2C(C(C(=O)OC)C(=O)OC)N1C(=O)OC (stereo unspecified) | inactive | – |
| C=CCn1c(C)cc(C2=NNC(=NCC)SC2)c1C | – | 7.94 µM (active) |
| COC(=O)CCCC1=CC2=CC(=O)C(C)(OC(=O)c3cccs3)C(=O)C2=CN1c1ccc(CO)cc1 (stereo unspecified) | -0.663% [at 7.66 µM] | – |
| CC(Nc1oc(-c2ccccc2)nc1-c1ccccc1)c1ccccc1 (stereo unspecified) | inactive | – |
| COCCN1C=C2C(=O)C(C)(OC(=O)C3CCCC3)C(=O)C=C2C=C1c1ccsc1 (stereo unspecified) | -8.74% [at 7.66 µM] | – |
| CC(=NCc1ccco1)c1c(C(F)(F)F)[nH]n(-c2nc3ccccc3s2)c1=O | – | 8.91 µM (active) |
| Cc1ccnc(NC(=O)c2ccc(NC(=O)c3ccco3)cc2)c1 | inactive | – |
| COc1cccc(-c2cc(=O)c3cc(NC(=O)c4ccc(C)cc4)ccc3[nH]2)c1 | inactive | – |
| c1ccc(-c2noc(-c3cccs3)n2)nc1 | – | 12.6 µM (active) |
| COc1ccc2c(c1)O[C@@H](c1ccc3c(c1)OCO3)[C@H](OC(=O)NCc1ccco1)C2=O | inactive | – |
| CCCCCCCCCCCCCCCCO | inactive | – |
| O=C1OCCN1C(=O)[C@H]1[C@H](c2ccc(Cl)cc2)C(c2cccc(Cl)c2)=NN1c1ccc(Br)cc1 | 2.51% [at 39.9 µM] | – |
| O=c1c2ccccc2nc2n1C1(CCCCC1)Cc1ccccc1-2 | inactive | – |
| C=C(C)C(=O)c1ccc(F)cc1 | inactive | – |
| COc1ccc(-c2cn3ccsc3n2)cc1 | inactive | – |
| CCCCCCCC[C@@H](O)/C=C/C=C/C=C\[C@@H](O)CCCC(=O)O | inactive | – |
| COC(=O)C(C(=O)OC)[C@@H](NC=O)c1ccccc1 | inactive | – |
| Cc1ccc(S(=O)(=O)N2CCC(=O)N([C@H](COCc3ccccc3)Cc3ccccc3)CC2)cc1 | 5.82% [at 39.9 µM] | – |
| CC/C=C\C/C=C\C/C=C\C/C=C\C/C=C\C/C=C\CCC(=O)NC(C)C(=O)O (stereo unspecified) | inactive | – |
| CC1(OC(=O)CCc2ccccc2)C(=O)C=C2C=C(c3ccc(C#N)cc3)N(CCc3ccccn3)C=C2C1=O (stereo unspecified) | -6.83% [at 7.66 µM] | – |
| COC(=O)CC1c2ccccc2C(Cc2ccc(OC)cc2)=C(C)N1C(=O)OC (stereo unspecified) | -5.96% [at 7.66 µM] | – |
| O=C1C=C(c2ccccc2)CCC1 | inactive | – |
| CN1c2ccccc2-c2nc3ccccc3n2C1c1ccco1 (stereo unspecified) | inactive | – |

| Structure (SMILES) | activity change, negative = inhibition | Potency |
| --- | --- | --- |
| CC(C)C[C@H](NC(=O)[C@H](O)[C@H](N)Cc1ccccc1)C(=O)O | inactive | – |
| COc1ccc(NC(=O)c2cccc(NC(=O)c3ccco3)c2)c(OC)c1 | inactive | – |
| CCOC(=O)C1=C(C)c2ccccc2OC1(C)C(=O)OCC (stereo unspecified) | inactive | – |
| Cc1ccsc1/C=C1\SC(N2CCOCC2)=NC1=O | – | 12.6 µM (active) |
| Cn1cccc1-c1nc2ccccc2n1C | inactive | – |
| COc1ccc(-c2c(C)cc3oc(=O)cc(-c4ccccc4)c3c2C)cc1F | inactive | – |
| COc1ccc(C(=O)Nc2ccc3c(c2)OCO3)cc1OC | – | 12.6 µM (active) |
| COc1ccc(-c2nc3c(c4c2C[C@H](c2ccccc2)OC4)CN(C(=O)c2ccco2)CC3)c(C)c1 | -7.1% [at 7.66 µM] | – |
| COc1cc(/C=C/CO)cc(OC)c1O[C@@H]1O[C@H](CO)[C@@H](O)[C@H](O)[C@H]1O | inactive | – |
| CC1=C(/C=C/C(C)=C/C=C/C(C)=C/C=C/C=C(C)/C=C/C=C(C)/C=C/C(=O)[C@]2(C)C[C@@H](O)CC2(C)C)C(C)(C)C[C@H](O)C1 | inactive | – |
| COc1ccc(Cc2nc(-c3ccccn3)no2)cc1OC | inactive | – |
| Cc1ccsc1C(=O)OCC(=O)c1cc(C)n(CC2CCCO2)c1C (stereo unspecified) | – | 12.6 µM (active) |
| Cc1occc1C(=O)Nc1cccc(Cn2cccn2)c1 | inactive | – |
| CCCCC/C=C\C/C=C\CCCCCCCCCC(=O)O | inactive | – |
| Cc1ccc(-c2cccc([C@H]3[C@@H]4C=CC[C@@H](C)[C@@H]4C(=O)N3Cc3ccccc3)c2)cc1 | inactive | – |
| CC(C)(Oc1ccc(C2CC2(Cl)Cl)cc1)C(=O)O (stereo unspecified) | inactive | – |
| COc1ccc(C(=O)/C=C/Nc2ccccn2)cc1 | – | 11.2 µM (active) |
| COC(=O)C(C(=O)OC)C1c2ccccc2C=C(C2CC2)N1C(=O)OC (stereo unspecified) | inactive | – |
| CCCCC/C=C\C/C=C\CCCCCCCCCC(=O)NCC(=O)O | inactive | – |
| C=C1c2cccc(OC)c2O[C@H](C(=O)OCC)[C@@H]1CCCCCC | 0.372% [at 39.9 µM] | – |
| COC(=O)N/N=C/c1ccc(/C=N/NC(=O)OC)cc1 | inactive | – |
| Cc1csc(-c2coc3cc(O[C@@H]4O[C@H](CO)[C@@H](O)[C@@H](O)[C@H]4O)ccc3c2=O)n1 | – | 3.55 µM (active) |
| COC(=O)C1=C(C(=O)OC)[C@@H]2Nc3ccccc3[C@@]23C[C@@H](C(=O)OC)N(S(=O)(=O)c2ccc([N+](=O)[O-])cc2)C3=N1 | -3.38% [at 7.66 µM] | – |

| Structure (SMILES) | activity change, negative = inhibition | Potency |
| --- | --- | --- |
| NNc1nnc(NN)c2ccccc12 | inactive | – |
| CCC1C/C(=C/c2cccs2)C(=O)/C(=C/c2cccs2)C1 (stereo unspecified) | inactive | – |
| COc1ccc(CCn2c(-c3ccco3)nc3nc4ccccc4nc32)cc1OC | inactive | – |
| C=CCN1C=C2C(=O)C(C)(OC(=O)CCc3ccccc3)C(=O)C=C2C=C1c1ccc(C#N)cc1 (stereo unspecified) | -4.17% [at 7.66 µM] | – |
| COc1ccc2nc(Nc3nc(-c4cc5ccccc5oc4=O)cs3)sc2c1 | inactive | – |
| CCOC(=O)C(C)Sc1nc2ccccc2c(=O)n1CC1CCCCC1 (stereo unspecified) | inactive | – |
| Cc1cn(C2OC[C@@H](O)[C@@H]2CO)c(=O)[nH]c1=O (stereo partly specified) | inactive | – |
| O=c1oc2ccccc2cc1-c1csc(Nc2ccc(O)cc2)n1 | inactive | – |
| CCCCC/C=C\C/C=C\CCCCCCCCCC(N)=O | inactive | – |
| CCOC(=O)C1=C(C(=O)OCC)C(C(=O)OCC)N(S(=O)(=O)C(F)(F)F)c2ccccc21 (stereo unspecified) | inactive | – |
| COc1ccc(N=Cc2c(O)[nH]c3ccccc23)cc1OC | inactive | – |
| C=CC1(C)CC(=O)C2(O)C(C)(O1)C(OC(C)=O)C(O)C1C(C)(C)CCC(O)C12C (stereo unspecified) | inactive | – |
| COc1ccc(C2CC(=O)Oc3ccc(C(C)(C)C)cc32)cc1 (stereo unspecified) | inactive | – |
| CCCCC/C=C\CC1OC1CCCCCCCC(=O)O (stereo unspecified) | inactive | – |
| COC(=O)C1(C(C)=O)CC2=CC[C@H]3C(=O)N(c4ccccc4)C(=O)[C@H]3[C@@H]2Cc2ccccc2[C@@H]1C[N+](=O)[O-] (stereo partly specified) | inactive | – |
| CCOC(=O)C1C/C(=C\C(C)=O)c2cccc(C(F)(F)F)c2O1 (stereo unspecified) | 6.29% [at 39.9 µM] | – |
| C/C(Nc1ccc2oc(=O)ccc2c1)=C1/C(=O)CC2[C@@H]1C2(C)C (stereo partly specified) | inactive | – |
| Cc1ccc(NC(=O)O[C@@H]2C(=O)c3cc(Br)ccc3O[C@H]2c2ccc3c(c2)OCO3)cc1Br | inactive | – |
| CC(C)(C)OC(=O)NCCCC1=CC2=CC(=O)C(C)(OC(=O)c3ccco3)C(=O)C2=CO1 (stereo unspecified) | inactive | – |
| CC/C=C\C/C=C\C/C=C\C/C=C\C/C=C\C/C=C\CCC(=O)NCCc1ccc(O)c(O)c1 | inactive | – |
| COc1cccc(/C=N\NC(=O)C2=NNC(=O)C2C)c1O (stereo unspecified) | – | 12.6 µM (active) |
| C=C(C(C)=O)C(O)c1cccs1 (stereo unspecified) | inactive | – |
| Cc1cccc([C@H]2[C@@H]3C=CC[C@@H](C)[C@@H]3C(=O)N2Cc2ccccc2)c1 | inactive | – |

| Structure (SMILES) | activity change, negative = inhibition | Potency |
| --- | --- | --- |
| COc1ccc(-c2c(C)cc3oc(=O)cc(-c4ccccc4)c3c2C)cc1C=O | 4.99% [at 39.9 µM] | – |
| NC1CCN(O)C1=O (stereo unspecified) | inactive | – |
| S=C(NCCCc1cnc[nH]1)NCCCN(Cc1ccc(Cl)c(Cl)c1)c1ccc(Br)cn1 | 2.07% [at 39.9 µM] | – |
| CCCCCCCC/C=C\CCCCCCCC(=O)OC[C@H](CO)OC(C)=O | inactive | – |
| COc1ccc(C(=O)Nc2ccccc2C(=O)N/N=C/c2ccc(O)c(OC)c2)cc1 | – | 1 µM (active) |
| C=CCOC(=O)NC(c1ccc(F)c(F)c1)C(C(=O)COC)C(=O)OC (stereo unspecified) | inactive | – |
| Cc1ccc(-c2cn3cc([N+](=O)[O-])ccc3n2)cc1 | inactive | – |
| CC1=C(C/C=C(\C)CCCC(C)CCCC(C)CCCC(C)C)C(=O)c2ccccc2C1=O (stereo unspecified) | inactive | – |
| O=C(C[n+]1ccccc1)N/N=C/c1ccc(O)cc1 | inactive | – |
| Cc1cc(C(=O)Cn2cnc3cc([N+](=O)[O-])ccc3c2=O)c(C)n1CC1CCCO1 (stereo unspecified) | inactive | – |
| O=C(O)C[C@@H]1NC(=O)[C@H](Cc2ccccc2)NC1=O | inactive | – |
| COc1cc(NC(=O)c2cc([N+](=O)[O-])ccc2Br)ccc1NC(=O)c1ccco1 | inactive | – |
| Cc1cc2oc(=O)cc(-c3ccccc3)c2c(C)c1/C=C/c1ccc(F)cc1 | 1.11% [at 39.9 µM] | – |
| Cc1csc(-c2nc3ccccc3n2C)n1 | – | 4.47 µM (active) |
| CCN1C(=O)N[C@@H](c2ccccc2)[C@H](C(C)=O)[C@H]1C | -7.74% [at 7.66 µM] | – |
| O=C1OCCN1C(=O)[C@H]1[C@H](c2ccc(F)cc2)C(c2ccccc2)=NN1c1ccc(Br)cc1 | inactive | – |
| O=C(Oc1ccccc1)c1ccc2nccnc2c1 | inactive | – |
| O=C1CCC[C@@H]2CC(N3CCCCC3)C[C@@H]3CCN1[C@H]23 (stereo partly specified) | 3.14% [at 39.9 µM] | – |
| COCCn1c(C)cc(C2=NNC(=Nc3ccc(F)cc3)SC2)c1C | inactive | – |
| Brc1ccc(C2=NCCC(c3ccccc3)O2)cc1 (stereo unspecified) | 3.23% [at 39.9 µM] | – |
| O=C(NCc1ccco1)O[C@@H]1C(=O)c2cc(Br)ccc2O[C@H]1c1ccc2c(c1)OCO2 | inactive | – |
| CC[C@@]12C=C(/C=C/c3ccccc3)[C@](CC)(C1)[C@H](c1ccccc1)CC2=O | inactive | – |
